Shown are actives, neighbours in structure and some others; about 12% of the full set was active somewhere.
L3MBTL1 inh: inhibitors of human L3MBTL1 | Q9Y468 | AlphaScreen L3MBTL1–H3K9me1 peptide binding | Potency, µM (highest dose often 57.1 µM), inactives show at the top dose activity, negative = inhibition, actives largely listed as inhibitors | 230,000 tested, 0.66% active | AID 485360; note: % is set by controls: 0 for no effect and ±100 for the full control effect; nearly all actives have a fitted effect of over 60% in size
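AlphaScreen proximity signal between nickel-chelate acceptor and streptavidin donor beads (final 10 ug/mL) reports binding of 50 nM L3MBTL1 to 75 nM biotin-H3 K9me1 peptide; complex incubated with compounds 30 min at room temperature; cefsulodin titration as control.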
BAZ2B block: inhibitors of human BAZ2B bromodomain | 360,000 tested, 4.4% active | Potency, µM (highest dose often 114 µM), for the others: top-dose activity change, negative = inhibition, hits mostly inhibitors | AID 504333 | AlphaScreen BAZ2B-H3K14Ac peptide displacement; note: % is set by controls: 0 for no effect and ±100 for the full control effect; nearly all actives have a fitted effect of over 60% in size
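Complex of BAZ2B and biotin-H3K14Ac (50 nM apiece) forms over 30 min at RT, then faces library compounds up to 110 uM for another 30 min; AlphaScreen beads added, 20 min dark incubation, luminescence read.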
G9a inh: blocks human histone lysine methyltransferase G9a. G9a H3K9 monomethylation, AlphaScreen, 2 h. Potency, µM (highest dose often 102 µM), for the others: at the top dose activity, negative = inhibition, most hits filed as inhibitors. 350,000 tested, 8.8% active; note: % is set by controls: 0 for no effect and ±100 for the full control effect; nearly all actives have a fitted effect of over 75% in size
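G9a (20 nM) preincubated 15 min RT with compounds, then 500 nM biotinylated H3K9 peptide and 20 uM SAM added; 2 h RT reaction. Monomethyl-H3K9 product detected by AlphaScreen with anti-H3K9me1 antibody, streptavidin donor and anti-rabbit IgG acceptor beads.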
Sfp inh: Sfp phosphopantetheinyl transferase inhibition. Q9F4F7. Biochemical Sfp PPTase activity, qHTS. Potency, µM, for inactives: largest response in the series, negative = inhibition, hits mostly inhibitors. 310,000 tested, 3.5% active. AID 1490;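 note: the enzyme is Sfp with the accession as filed and its product quenches rhodamine fluorescence; 0% = enzyme reaction without inhibitor and -100% = no enzyme wells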
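Sfp 15 nM + cpd, 15 min RT; start w/ rhodamine-CoA 5 uM, BHQ-2-YbbR 12.5 uM (final); 50 mM Hepes pH 7.6, 10 mM MgCl2, 0.01% NP-40, 0.01% BSA; read 525/598 nm at 0 and 30 min.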
JMJD2A Tudor inh: inhibitors of human JMJD2A Tudor domain | O75164 | AlphaScreen JMJD2A-Tudor / H3K4me3 peptide binding | Potency, µM (highest dose often 114 µM), for the others: at the top dose activity change, negative = inhibition, most hits filed as inhibitors | 390,000 tested, 4.4% active | AID 504339; note: % is set by controls: 0 for no effect and ±100 for the full control effect; nearly all actives have a fitted effect of over 50% in size
Target sequence (O75164 whole entry, looked up, the tested form may be a part): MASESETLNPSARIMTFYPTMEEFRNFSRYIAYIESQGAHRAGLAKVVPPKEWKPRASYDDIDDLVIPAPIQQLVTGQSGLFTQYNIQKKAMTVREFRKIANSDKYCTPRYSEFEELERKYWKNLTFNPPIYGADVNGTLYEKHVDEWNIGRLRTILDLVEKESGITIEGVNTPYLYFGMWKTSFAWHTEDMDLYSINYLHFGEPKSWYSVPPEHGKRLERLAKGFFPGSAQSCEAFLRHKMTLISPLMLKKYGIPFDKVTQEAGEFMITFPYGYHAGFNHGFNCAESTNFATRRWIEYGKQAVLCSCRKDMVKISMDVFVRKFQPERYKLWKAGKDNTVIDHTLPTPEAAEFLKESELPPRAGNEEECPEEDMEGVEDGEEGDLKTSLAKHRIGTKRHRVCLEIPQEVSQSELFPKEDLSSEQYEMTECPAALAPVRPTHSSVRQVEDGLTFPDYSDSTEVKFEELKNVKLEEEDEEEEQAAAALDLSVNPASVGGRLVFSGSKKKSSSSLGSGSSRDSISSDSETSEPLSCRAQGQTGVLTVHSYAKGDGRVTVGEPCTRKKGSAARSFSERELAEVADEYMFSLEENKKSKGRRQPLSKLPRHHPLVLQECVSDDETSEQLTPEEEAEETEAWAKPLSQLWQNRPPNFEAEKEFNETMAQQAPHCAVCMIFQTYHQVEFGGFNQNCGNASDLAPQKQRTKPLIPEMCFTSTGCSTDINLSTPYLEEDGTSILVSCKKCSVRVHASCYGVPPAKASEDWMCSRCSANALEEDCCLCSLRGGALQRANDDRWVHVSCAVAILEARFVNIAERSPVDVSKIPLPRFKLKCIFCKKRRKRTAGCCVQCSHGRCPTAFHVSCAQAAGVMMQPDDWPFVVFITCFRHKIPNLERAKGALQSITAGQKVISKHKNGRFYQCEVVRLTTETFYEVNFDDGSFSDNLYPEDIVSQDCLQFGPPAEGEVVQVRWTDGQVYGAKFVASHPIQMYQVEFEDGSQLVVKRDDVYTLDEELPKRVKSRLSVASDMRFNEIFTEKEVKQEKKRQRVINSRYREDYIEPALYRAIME
HP1b binding inh: inhibitors of HP1-beta chromodomain binding to methylated histone tails. 390,000 tested, 0.56% active. P83916. Potency, µM (top dose mostly 114 µM), without a hit: at the highest dose activity change, negative = inhibition, most hits filed as inhibitors. AlphaScreen HP1-beta / biotin-H3K9me3 peptide binding. AID 540317; note: nearly all actives have a fitted effect of over 70% in size
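AlphaScreen: HP1-beta (50 nM) preformed 30 min with biotin-H3(1-18)K9me3 peptide (50 nM) in PBS pH 7.4, 0.01% Tween-20. Compound added for 30 min at RT, then streptavidin donor/nickel chelate acceptor beads (10 ug/mL) for 30 min.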
An asterisk follows results filed as active; ? = inconclusive; . = not tested or not shown; ! = not confirmed by another sample; [ ] = another dose, or the depositor's remark. Calls come from the whole dose curve; as a rule, active = well fitted curve in the direction sought with a large enough effect; inconclusive = small, poorly fitted or top-dose-only effect, or another doubt; inactive = no such curve, though single readings can be large; an effect the other way counts as inactive or inconclusive. Potency is the fitted concentration of half-maximal effect.

SMILES	L3MBTL1 inh	BAZ2B block	G9a inh	Sfp inh	JMJD2A Tudor inh	HP1b binding inh
O=C(COC(=O)C1CCN(S(=O)(=O)c2c(Cl)cccc2Cl)CC1)NCc1ccco1	-3%	-9%	50µM*	.	-21%	1%
O=[N+]([O-])c1cc(N=Nc2ccc3ccccc3c2)ccc1O	-28%	?	3.2µM*	11%	?	-17%
Cc1cc2c(s1)c1cnn(Cc3ccccc3Br)c(=O)c1n2C	.	.	.	.	-20%	.
Cc1ccc(NC(=O)C(C)SCc2nc3sc4c(c3c(=O)[nH]2)CCCC4)nc1 (stereo not drawn)	.	-21%	-10%	10%	0%	38%
CCOC(=O)c1sc(N2N=C(C)/C(=C\c3ccc(OCC(=O)OC)cc3)C2=O)nc1C	25%	7%	-2%	-14%	-9%	34%
COc1ccc(/C=C/C(=O)NC(=S)NNC(=O)Cc2cccs2)cc1OC	.	6%	3.5µM*	-3%	-9%	10%
CCOC(=O)CN(C(=O)c1snc(C(N)=O)c1N)C(C(=O)NC1CCCCC1)c1ccc(F)cc1 (stereo not drawn)	-5%	79µM*	0%[59 µM]	4%	?	42%
COc1cc2c(cc1OC)CN(C(=O)c1ccc([N+](=O)[O-])o1)CC2	-13%	-31%	56µM*	3%	-27%	-4%
C#CCOCCOCCOCCNc1nc(N2CCOCC2)nc(N2CCN(C(=O)[C@H]([C@@H](C)CC)n3cc(CCCN=C(N)N)nn3)CC2)n1	7%	-36%	50µM*	-5%	-12%	33%
Cc1ccc(Cn2c(-n3nc(C)cc3C)nc3c2c(=O)[nH]c(=O)n3C)cc1	-1%	-4%	-1%	11%	-3%	28%
COC(=O)/C(=N/Nc1ccccc1C)Sc1nnc(C(O)c2ccccc2)n1-c1ccccc1 (stereo not drawn)	?	-8%	16µM*	?	-19%	24%
O=C(c1ccc(C(=O)N2CCOCC2)nc1)N1CCOCC1	-6%	2%	?	21%	40µM*	5%
Clc1ccc(Cl)c(OCCCCNCc2ccccc2)c1	1%	?	?	-22%	1.3µM*	?
CCc1ccc(C(=O)COC(=O)CNC(=O)c2ccc(Br)o2)cc1	.	-3%	16%	2%	-4%	44%
COc1ccc(N2CCN(CCCn3c(=S)[nH]c4ccccc4c3=O)CC2)cc1	.	28µM*	7%	2%	?	27%
CC(C(=O)N(C)C1CCS(=O)(=O)C1)N1C(=O)/C(=C/c2cccs2)SC1=S (stereo not drawn)	.	-33%[57.1 µM]	-69%	9%	?	8%
Cc1ccccc1NC(=O)CN1C(=O)CCn2nc(-c3cccn3C)cc21	.	-34%	-33%[59 µM]	.	-21%	3%[57 µM]
Cc1nnc(NC(=O)COc2ccccc2)s1	.	-6%	?	6%	-26%	9%
Cc1ccc2nc(-c3ccc(NC(=O)CNC4CC4)cc3)sc2c1	13%	45µM*	7.1µM*	-30%	?	-20%
N#Cc1ccsc1NC(=O)CN(Cc1ccccc1)Cc1ccccc1	19%	0%	85%[59 µM]	-1%	12%	67%
O=C(O)Cn1nnnc1-c1ccc(F)cc1	15%	6%	?	17%	-12%	18%
O=C(Oc1ccc(/C=N/O)cc1)c1ccccc1	4%	2%	-3%[59 µM]	-1%	-8%	15%
CN(C)/C=C/C(=O)/C=C/c1cn(-c2ncc(C(F)(F)F)cc2Cl)c2ccccc12	-14%	-11%	10µM*	-3%	-26%	-6%
CCC1CN(C(=O)Nc2ccc(C)c(F)c2)c2ccccc2S1 (stereo not drawn)	.	0%	-5%[59 µM]	.	-20%	66%
CCCCn1c(=O)[nH]c2nc3cc(N)ccc3nc2c1=O	-5%	?	3.5µM*	56µM*	-25%	7%
CCOC(=O)OCC1OC(C#Cc2ccccc2)C=CC1Oc1cccc(N(C)C)c1 (stereo not drawn)	.	.	.	-5%	.	.

Screening results: PubChem BioAssay, National Center for Advancing Translational Sciences (NCATS)
